Screening results: PubChem BioAssay, National Center for Advancing Translational Sciences (NCATS)
Luc counter = Counterscreen for Luciferase (Kinase-Glo TM) Inhibition | Luciferin 4-monooxygenase (Photuris pensylvanica), Q27757 | Kinase-Glo luciferase, ATP luminescence, 8 min | Potency, µM (doses to about 38.3 µM), for inactives: at the highest dose activity change, negative = inhibition, actives largely listed as inhibitors | 200,000 tested, 0.28% active; further: on the % scale 0 is the no-effect control and ±100 the full control effect; nearly all actives have a fitted effect of over 60% in size
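Luminescence was the read-out, taken after 8-minute incubation at ambient temperature. Luciferase turned over luciferin with 10 uM ATP in imidazole pH 7.2 buffer containing KCl, MgCl2, Tween 20 and BSA.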
Rab9 promoter act = qHTS Assay for Rab9 Promoter Activators | Huh7 Rab9 promoter-luciferase reporter, luminescence, 24 h | Potency, µM (series often up to 9.22 µM), for the others: top-dose activation, negative = inhibition, usual class: activators | 320,000 tested, 2.8% active; further: % of control where 0% means no effect; nearly all actives have a fitted effect of over 60% in size
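Promoter activation is measured as luciferase luminescence in Huh7 cells stably transfected with a Rab9 promoter–luciferase construct, following 24 h compound exposure at 37 °C and 10 min reagent incubation at ambient temperature.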
ELG1 genotoxic = qHTS screen for small molecules that induce genotoxicity in human embryonic kidney (HEK293T) cells expressing luciferase-tagged ELG1 | HEK293T ELG1-luciferase reporter, luminescence, 16 h | Potency, µM (highest dose often 46 µM), inactives show at the top dose activity change, positive = activation, most hits filed as activators | 330,000 tested, 1.3% active | AID 504466, 2011; further: % of control where 0% means no effect; nearly all actives have a fitted effect of over 60% in size
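Cells (2,000/well) expressing the ELG1-luciferase fusion are dosed by pin tool and kept 16 hr at 37 °C, 5% CO2. Signal comes from ONE-Glo luciferase reagent after 30 min at room temperature.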
SMN2 splice enh = qHTS Assay for Enhancers of SMN2 Splice Variant Expression; HEK293 SMN2-luciferase splicing reporter, luminescence, 30-36 h; Potency, µM (titrated, usually from 46.1 µM), inactives show at the highest dose activity change, positive = activation, actives largely listed as activators; 210,000 tested, 2.8% active; AID 1458, 2008; further: % of control where 0% means no effect; nearly all actives have a fitted effect of over 55% in size
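qHTS luciferase splicing reporter: luminescence rises when SMN2 exon 7 is included in transfected HEK293 cells. Compound exposure lasted 30-36 h at 37C, with 4.5 mM final sodium butyrate as control, followed by a ONE-Glo read.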
NPC1 prom act = qHTS Assay for NPC1 Promoter Activators | 320,000 tested, 2.4% active | AID 485313, 2010 | Huh7 NPC1 promoter luciferase reporter, 24 h | Potency, µM (top dose mostly 9.22 µM), without a hit: at the top dose activation, hits mostly activators; further: % of control where 0% means no effect; nearly all actives have a fitted effect of over 60% in size
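Compounds in DMSO were transferred onto Huh7 NPC1-luciferase reporter cells pre-incubated 2 h; after 24 h at 37 °C, Amplite reagent was dispensed and luminescence recorded 10 min later.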
FLuc counter = qHTS profiling assay for firefly luciferase inhibitor/activator using purifed enzyme and Km concentrations of substrates (counterscreen for miR-21 project); Luciferin 4-monooxygenase (Photinus pyralis), P08659; purified FLuc, Km substrates, luminescence inhibition; Potency, µM (doses to about 57.5 µM), without a hit: top-dose activity change, negative = inhibition, usual class: inhibitors; 360,000 tested, 6.9% active;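 further: plate controls were vehicle for no effect and reference inhibitor for full effect; nearly all actives have a fitted effect of over 55% in size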
Target sequence (P08659 whole entry, looked up): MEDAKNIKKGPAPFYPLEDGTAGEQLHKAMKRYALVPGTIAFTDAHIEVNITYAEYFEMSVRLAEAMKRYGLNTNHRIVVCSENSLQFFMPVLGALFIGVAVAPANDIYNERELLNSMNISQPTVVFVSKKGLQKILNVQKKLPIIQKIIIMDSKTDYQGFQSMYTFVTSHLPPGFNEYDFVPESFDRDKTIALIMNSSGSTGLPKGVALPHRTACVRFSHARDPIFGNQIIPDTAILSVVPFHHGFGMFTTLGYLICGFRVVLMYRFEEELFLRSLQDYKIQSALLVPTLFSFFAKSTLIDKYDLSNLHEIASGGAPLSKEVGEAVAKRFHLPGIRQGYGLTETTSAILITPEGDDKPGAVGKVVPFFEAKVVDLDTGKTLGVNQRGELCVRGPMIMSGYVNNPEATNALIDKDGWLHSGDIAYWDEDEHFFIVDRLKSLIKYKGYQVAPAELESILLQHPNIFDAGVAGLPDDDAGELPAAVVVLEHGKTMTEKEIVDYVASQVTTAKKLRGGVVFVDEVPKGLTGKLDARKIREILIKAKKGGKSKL
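Biochemical qHTS of compounds, final roughly 60 µM downward over six points, against 10 nM purified firefly luciferase using Km concentrations of substrates (10 uM D-luciferin, 10 uM ATP) in Tris acetate pH 7.5 buffer; luminescence output.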
The depositor's hits bear a star; ? = inconclusive; / = no result shown; ! = not confirmed by another sample; [ ] = dose if it differs, or a comment. This is a sample that favours compounds with a hit; in the whole collection about 7.5% have one here. The call rests on the fitted dose curve; in most records, active means well fitted curve in the direction sought with a large enough effect; inconclusive means small, poorly fitted or top-dose-only effect, or another doubt; inactive means no such curve, though single readings can be large; an effect the other way counts as inactive or inconclusive. Potency means the concentration at half of the fitted maximal effect.

SMILES	Luc counter	Rab9 promoter act	ELG1 genotoxic	SMN2 splice enh	NPC1 prom act	FLuc counter
O=C(O)c1cccc(NC(=O)c2ccc3c(c2)C(=O)N(C2CCCCC2)C3=O)c1	/	1µM*	?	/	1.58µM*	0.19µM*
O=C(CSc1nnc(NC(=O)c2ccco2)s1)Nc1ccccc1F	-3.0%	-0.1%	4.2%	9.7%	-1.6%	15.1µM*
CCOC(=O)c1noc2ncnc(N3CCN(c4ccccc4OC)CC3)c12	/	/	/	/	/	1.4%
O=C(CSCSCC(=O)Nc1ccc2c(c1)OCO2)Nc1ccc2c(c1)OCO2	-4.4%	-3.5%	-2.5%	-7.2%	-0.7%	16.9µM*
COc1ccc(NC(=O)C(NS(=O)(=O)c2cccc3nsnc23)c2ccccc2)cc1 (stereo not drawn)	/	/	/	-10.9%	/	-3.4%
Cc1ccc(CNC(=O)C2CCCN(c3nnc(-n4c(C)ccc4C)s3)C2)cc1 (stereo not drawn)	/	/	/	-5.0%	/	-8.5%
O=C(/C=C/c1cc(Br)ccc1O)c1ccco1	/	-0.5%	20.8%	/	-1.3%	?
CCCN1C(C(=O)c2ccccc2)=C(OC(=O)COc2ccc(C)cc2)c2ccccc2S1(=O)=O	/	/	/	9.7%	/	-14.1%
Cc1ccc(NC(=O)c2ccc(CNc3c(N4CCOCC4)c(=O)c3=O)cc2)cc1	-0.7%	3.3%	0.8%	-14.1%	0.5%	15.1µM*
Cc1cnc(NC(=O)c2ccc3c(c2)C(=O)N(Cc2cccnc2)C3=O)s1	/	2.4%	3.7%	/	2.7%	1.69µM*
CC(=O)c1cc2c(cc1NC(=O)c1ccco1)OCCO2	5.1%	-4.7%	0.3%	15.5%	-6.4%	0.5%
O=C(COC(=O)CNS(=O)(=O)c1ccc(F)c(F)c1F)NCCc1ccccc1	/	?	?	/	?	5.36µM*
c1ccc(C2=Nc3ccccc3OC2)cc1	-29.4%	3.55µM*	7.0%	12.6%	?	3.01µM*
Brc1ccc(-c2nc(-c3ccncc3)no2)o1	-4.6%	?	18.4µM*	?	?	?
FC(F)(F)c1cc(NC(=S)Nc2ccc3cc4ccccc4cc3c2)cc(C(F)(F)F)c1	2.6%	/	/	-2.9%	/	/
O=C(COCc1cc(-c2ccco2)on1)Nc1cccc(O)c1	/	/	/	/	/	-9.5%
Cc1cccc(C(=O)Nc2sc3c(c2C(=O)N2CCCCC2)CCC(C)C3)c1 (stereo not drawn)	/	/	/	-11.3%	/	?
CN1CCN(C(=O)C(=O)Nc2c3c(nn2-c2ccc(Cl)cc2)CSC3)CC1	/	/	/	/	/	-3.6%
O=C(c1cc(-c2ccc(O)cc2)on1)N1CCN(c2ccccc2)CC1	/	6.7%	-14.2%	-17.7%	-1.0%	?
C/C(=C\C(=O)c1ccccc1)NCc1ccc(F)cc1	-2.5%	19.9%	0.1%	-6.0%	7.5%	19µM*
O=C(CCCOc1ccccc1)N1CCN(c2ccccc2)CC1	-2.5%	2.82µM*	9.2µM*	?	3.55µM*	9.53µM*
Cc1cccc2nc(-c3cccc(NC(=O)Cc4ccccc4)c3)cn12	-9.1%	0.3%	-7.5%	2.1%	-1.8%	10.7µM*
O=C(CCN1C(=O)/C(=C/c2cccs2)SC1=S)Nc1ccc(O)cc1	/	-1.0%	5.3%	/	0.5%	3.4%
COc1ccc(NC(=O)Cn2cnc3ccc(S(=O)(=O)N4CCC(C)CC4)cc3c2=O)cc1Cl	/	/	/	17.6%	/	4.2%
Cc1cccc(NC(=O)Nc2cc(C)cc(C)n2)c1	-3.4%	1.26µM*	?	5.01µM*	2.24µM*	1.51µM*
SMILES	Luc counter	Rab9 promoter act	ELG1 genotoxic	SMN2 splice enh	NPC1 prom act	FLuc counter
Nc1c(C(=O)Nc2ccc3c(c2)OCCO3)nnn1Cc1ccccc1Cl	/	2.24µM*	16.6%	/	2.82µM*	?
Cc1ccc(NC(=O)CSc2nsc(SCC(=O)Nc3ccc(C)cc3C)c2C#N)c(C)c1	/	-5.1%	7.2%	/	-6.3%	3.6%
Cc1ncsc1CCOC(=O)c1cccc([N+](=O)[O-])c1	-3.9%	-5.3%	1.3%	5.2%	-2.0%	19µM*!
Cc1ccccc1C(=O)Nc1cccc(C(=O)N/N=C/c2ccc3c(c2)OCO3)c1	/	?	6.8%	/	17.1%	3.01µM*
CCc1cccc(NC(=O)CCc2c(C)nn(-c3ccc(N4CCCCC4)nn3)c2C)c1	/	?	13.6%	/	24.1%	10.7µM*
Nc1ccc(-c2nc3c(Cl)c(N)ccc3[nH]2)cc1	-26.0%	?	16.6%	?	?	12µM*
CCOC(=O)c1c(NC(=O)COc2ccc(C)cc2C(C)(C)C)sc2c1CCC(C)C2 (stereo not drawn)	/	/	/	-5.9%	/	-0.2%
O=[N+]([O-])c1ccc(-c2nc(-c3ccncc3)no2)cc1	/	?	11.7%	/	?	?
CC1CCCN(C(=O)c2ccc(-c3ccccc3Cl)o2)C1 (stereo not drawn)	/	2.51µM*	14.6µM*	/	3.55µM*	8.49µM*
COc1ccc(Oc2ncc3nc(-c4ccc(OC)cc4)c(=O)n(CCC#N)c3n2)cc1	-1.5%	/	/	-3.5%	/	/
Nc1nc2ccc(NC(=O)c3ccco3)cc2s1	/	?	?	/	?	15.1µM*
O=c1oc(-c2cccs2)nc2sc3c(c12)CCCCC3	-6.9%	?	0.9%	15.8µM*	?	1.2µM*
Cc1ccc(CCNC(=O)c2cc3cc4cc(C)ccc4nc3s2)cc1	/	/	/	/	/	-3.9%
COc1ccc(-c2onc(C)c2C)cc1S(=O)(=O)N(C)Cc1ccco1	/	/	/	/	/	1.9%
Cc1ccccc1N1CCN(C(=O)CCN2C(=O)c3ccccc3C2=O)CC1	-6.8%	16.8%	5.1%	4.3%	0.5%	16.9µM*
O=C(NCCc1ccc(Cl)cc1)c1ccc(CS(=O)(=O)Cc2ccccc2F)o1	/	/	/	/	/	-17.4%
CCNC(=S)NNC(=O)c1cc(-c2cccc(OC)c2)nc2ccccc12	?	15.2%	?	?	24.3%	0.675µM*
CCOC(=O)c1ccc(N/C=C/C(=O)c2ccc(OC)cc2)cc1	-5.6%	0.8%	7.4%	-8.8%	-1.5%	-0.4%
Cc1[nH]nc(-c2ccc(O)cc2O)c1-c1nc2ccccc2s1	-2.3%	-0.1%	19.4%	-20.2%	0.3%	-13.4%
C=C(C)C(=O)N1CC2(CC(c3cccc(NC(=O)/C=C\C=C/C)c3)=NO2)C[C@H]1C(N)=O (stereo partly drawn)	/	13.5%	1.4%	/	12.4%	16.9µM*
COc1ccc(-c2nc(-c3ccccc3)oc2Nc2c(C)cccc2C)cc1	1.6%	/	/	2.3%	/	/
Cc1ccc(/C=N/NC(=O)c2ccoc2C)s1	?	3.16µM*	?	10µM*	?	15.1µM*
CCOC(=O)c1ccc(N/C=C/C(=O)C(C)(C)C)cc1	-1.1%	3.55µM*	?	?	3.55µM*	3.01µM*
CCN(CC)S(=O)(=O)c1cccc(C(=O)N/N=C/c2ccccn2)c1	-1.0%	0.7%	-0.1%	2.7%	-3.7%	?
